ChEMBL document CHEMBL1961873, “Compounds: GSK PKIS; Assays: Nanosyn kinase panel” (2012)

Assays:
[1] = target: Mast/stem cell growth factor receptor Kit (Homo sapiens) (UniProt P10721); conditions: at 1 µM
[2] = system: Mast/stem cell growth factor receptor Kit (Homo sapiens), P10721 [D816V]; conditions: at 0.1 µM
[3] = system: Mast/stem cell growth factor receptor Kit (Homo sapiens), P10721 [D816V]; conditions: at 1 µM
[4] = system: Mast/stem cell growth factor receptor Kit (Homo sapiens), P10721 [T670I]; conditions: at 0.1 µM
Mast/stem cell growth factor receptor Kit (Homo sapiens), P10721 [T670I], sequence (P10721 whole entry T670I): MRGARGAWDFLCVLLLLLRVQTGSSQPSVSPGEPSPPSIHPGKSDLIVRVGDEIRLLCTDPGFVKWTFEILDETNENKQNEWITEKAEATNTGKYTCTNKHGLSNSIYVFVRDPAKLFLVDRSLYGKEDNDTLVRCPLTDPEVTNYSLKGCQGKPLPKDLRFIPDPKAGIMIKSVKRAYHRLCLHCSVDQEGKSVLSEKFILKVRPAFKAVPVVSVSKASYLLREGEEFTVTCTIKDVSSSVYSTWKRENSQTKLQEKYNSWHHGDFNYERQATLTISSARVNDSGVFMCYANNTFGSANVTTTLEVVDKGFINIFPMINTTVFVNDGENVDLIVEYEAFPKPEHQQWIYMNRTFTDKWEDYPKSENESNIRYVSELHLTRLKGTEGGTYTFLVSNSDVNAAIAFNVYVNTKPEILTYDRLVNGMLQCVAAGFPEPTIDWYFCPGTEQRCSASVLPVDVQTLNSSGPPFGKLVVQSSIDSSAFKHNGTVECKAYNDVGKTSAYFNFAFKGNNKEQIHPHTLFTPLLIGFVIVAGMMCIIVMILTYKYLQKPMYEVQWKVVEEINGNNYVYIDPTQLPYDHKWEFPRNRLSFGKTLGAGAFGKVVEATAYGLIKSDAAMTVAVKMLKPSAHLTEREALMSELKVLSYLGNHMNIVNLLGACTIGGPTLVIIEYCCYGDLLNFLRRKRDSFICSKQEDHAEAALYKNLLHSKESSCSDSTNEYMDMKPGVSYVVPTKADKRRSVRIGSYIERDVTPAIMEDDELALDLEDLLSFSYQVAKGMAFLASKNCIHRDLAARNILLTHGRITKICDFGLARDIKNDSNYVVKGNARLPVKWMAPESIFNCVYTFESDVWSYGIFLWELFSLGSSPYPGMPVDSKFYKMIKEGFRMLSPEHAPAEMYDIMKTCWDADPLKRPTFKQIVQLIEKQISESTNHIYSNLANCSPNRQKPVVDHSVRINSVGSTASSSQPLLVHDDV

[5] = system: Mast/stem cell growth factor receptor Kit (Homo sapiens), P10721 [T670I]; conditions: at 1 µM
[6] = system: Mast/stem cell growth factor receptor Kit (Homo sapiens), P10721 [V560G]; conditions: at 0.1 µM
Mast/stem cell growth factor receptor Kit (Homo sapiens), P10721 [V560G], sequence (P10721 whole entry V560G): as the sequence (P10721 whole entry T670I) above, with V560G, I670T counted along it

[7] = system: Mast/stem cell growth factor receptor Kit (Homo sapiens), P10721 [V560G]; conditions: at 1 µM
[8] = target: Tyrosine-protein kinase Lck (Homo sapiens) (UniProt P06239); conditions: at 0.1 µM
Tyrosine-protein kinase Lck (Homo sapiens), sequence (P06239 2-509 limits assumed): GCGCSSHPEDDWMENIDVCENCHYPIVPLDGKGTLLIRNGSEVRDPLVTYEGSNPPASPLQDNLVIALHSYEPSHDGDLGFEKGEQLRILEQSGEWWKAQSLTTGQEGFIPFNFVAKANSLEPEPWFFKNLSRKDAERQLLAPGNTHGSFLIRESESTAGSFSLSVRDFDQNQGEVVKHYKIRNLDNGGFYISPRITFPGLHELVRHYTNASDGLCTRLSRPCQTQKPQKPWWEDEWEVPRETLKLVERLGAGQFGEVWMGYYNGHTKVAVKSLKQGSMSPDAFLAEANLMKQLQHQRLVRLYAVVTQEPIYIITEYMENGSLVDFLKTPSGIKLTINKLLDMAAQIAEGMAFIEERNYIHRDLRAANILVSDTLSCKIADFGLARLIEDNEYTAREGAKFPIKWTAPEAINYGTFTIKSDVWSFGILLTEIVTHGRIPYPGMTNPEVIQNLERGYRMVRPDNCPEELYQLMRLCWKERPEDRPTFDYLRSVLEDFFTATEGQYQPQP

[9] = target: Tyrosine-protein kinase Lck (Homo sapiens) (UniProt P06239); conditions: at 1 µM
[10] = target: Leukocyte tyrosine kinase receptor (Homo sapiens) (UniProt P29376); conditions: at 0.1 µM
Leukocyte tyrosine kinase receptor (Homo sapiens), sequence (P29376 whole entry): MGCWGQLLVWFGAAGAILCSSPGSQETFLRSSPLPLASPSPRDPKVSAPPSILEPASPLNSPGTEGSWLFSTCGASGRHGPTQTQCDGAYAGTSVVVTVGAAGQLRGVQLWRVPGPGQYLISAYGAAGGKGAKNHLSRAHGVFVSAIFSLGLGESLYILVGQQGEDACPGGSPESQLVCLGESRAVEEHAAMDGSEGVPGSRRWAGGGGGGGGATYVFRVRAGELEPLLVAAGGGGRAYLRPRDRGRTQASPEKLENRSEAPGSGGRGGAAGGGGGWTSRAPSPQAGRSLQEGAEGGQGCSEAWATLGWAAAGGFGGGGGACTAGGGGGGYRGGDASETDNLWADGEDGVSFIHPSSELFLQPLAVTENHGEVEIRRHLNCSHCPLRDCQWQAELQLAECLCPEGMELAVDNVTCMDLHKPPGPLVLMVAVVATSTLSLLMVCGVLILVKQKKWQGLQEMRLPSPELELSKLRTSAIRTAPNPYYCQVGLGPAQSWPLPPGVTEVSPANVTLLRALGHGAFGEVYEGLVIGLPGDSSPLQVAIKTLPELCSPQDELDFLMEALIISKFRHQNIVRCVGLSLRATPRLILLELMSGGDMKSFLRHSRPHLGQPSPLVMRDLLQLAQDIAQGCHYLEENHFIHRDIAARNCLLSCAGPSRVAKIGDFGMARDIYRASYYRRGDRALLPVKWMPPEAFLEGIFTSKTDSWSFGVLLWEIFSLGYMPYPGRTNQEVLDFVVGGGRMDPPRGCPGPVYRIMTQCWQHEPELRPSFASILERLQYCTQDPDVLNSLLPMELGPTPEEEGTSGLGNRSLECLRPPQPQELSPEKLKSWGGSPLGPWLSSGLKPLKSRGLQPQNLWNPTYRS

[11] = target: Leukocyte tyrosine kinase receptor (Homo sapiens) (UniProt P29376); conditions: at 1 µM
[12] = target: Tyrosine-protein kinase Lyn (Homo sapiens) (UniProt P07948); conditions: at 0.1 µM
Tyrosine-protein kinase Lyn (Homo sapiens), sequence (P07948 2-512 limits assumed): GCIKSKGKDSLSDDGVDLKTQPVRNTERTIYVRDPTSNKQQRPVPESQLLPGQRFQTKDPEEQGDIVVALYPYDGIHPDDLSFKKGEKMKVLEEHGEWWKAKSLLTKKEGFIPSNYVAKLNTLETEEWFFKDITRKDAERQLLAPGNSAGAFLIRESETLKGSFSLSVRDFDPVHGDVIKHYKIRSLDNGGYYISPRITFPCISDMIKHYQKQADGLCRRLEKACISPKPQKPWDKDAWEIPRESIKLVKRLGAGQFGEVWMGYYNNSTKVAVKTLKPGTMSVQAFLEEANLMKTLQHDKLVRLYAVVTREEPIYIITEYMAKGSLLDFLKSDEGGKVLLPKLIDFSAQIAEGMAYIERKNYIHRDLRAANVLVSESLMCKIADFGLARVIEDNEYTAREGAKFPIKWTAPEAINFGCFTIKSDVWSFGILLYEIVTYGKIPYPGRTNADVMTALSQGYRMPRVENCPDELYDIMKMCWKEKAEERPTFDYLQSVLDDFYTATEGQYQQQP

[13] = target: Tyrosine-protein kinase Lyn (Homo sapiens) (UniProt P07948); conditions: at 1 µM
[14] = target: Tyrosine-protein kinase Lyn (Homo sapiens) (UniProt P07948); conditions: at 0.1 µM; remark: listed apart in the source
[15] = target: Tyrosine-protein kinase Lyn (Homo sapiens) (UniProt P07948); conditions: at 1 µM; remark: listed apart in the source
[16] = target: T1, Tyrosine-protein kinase Mer (Homo sapiens) (UniProt Q12866); conditions: at 0.1 µM
T1 sequence (whole entry): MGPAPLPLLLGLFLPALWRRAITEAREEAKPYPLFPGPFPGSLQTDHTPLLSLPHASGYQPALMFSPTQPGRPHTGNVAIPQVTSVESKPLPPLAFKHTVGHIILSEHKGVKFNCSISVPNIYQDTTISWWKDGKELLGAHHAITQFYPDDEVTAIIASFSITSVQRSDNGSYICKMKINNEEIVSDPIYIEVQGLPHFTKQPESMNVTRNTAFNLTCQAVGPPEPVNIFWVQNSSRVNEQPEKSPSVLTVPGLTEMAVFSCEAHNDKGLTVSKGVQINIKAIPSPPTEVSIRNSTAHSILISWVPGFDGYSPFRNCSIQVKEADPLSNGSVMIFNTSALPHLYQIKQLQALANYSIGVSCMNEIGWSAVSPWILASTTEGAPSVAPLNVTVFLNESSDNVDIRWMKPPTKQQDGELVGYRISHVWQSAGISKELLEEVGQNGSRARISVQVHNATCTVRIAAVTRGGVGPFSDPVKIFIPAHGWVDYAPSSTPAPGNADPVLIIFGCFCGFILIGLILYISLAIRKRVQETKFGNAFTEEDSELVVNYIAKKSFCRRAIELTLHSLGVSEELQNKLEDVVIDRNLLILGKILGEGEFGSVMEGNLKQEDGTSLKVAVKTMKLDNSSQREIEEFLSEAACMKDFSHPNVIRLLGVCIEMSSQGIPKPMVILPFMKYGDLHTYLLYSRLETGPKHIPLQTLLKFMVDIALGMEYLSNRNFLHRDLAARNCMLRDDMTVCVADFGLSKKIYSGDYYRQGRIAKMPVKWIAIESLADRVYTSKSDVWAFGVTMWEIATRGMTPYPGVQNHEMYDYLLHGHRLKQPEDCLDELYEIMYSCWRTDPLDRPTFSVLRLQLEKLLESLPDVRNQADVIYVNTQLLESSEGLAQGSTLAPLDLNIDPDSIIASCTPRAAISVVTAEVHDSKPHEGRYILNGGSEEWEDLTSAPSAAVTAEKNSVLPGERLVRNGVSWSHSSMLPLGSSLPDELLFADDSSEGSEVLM

[17] = target: T1, Tyrosine-protein kinase Mer (Homo sapiens); conditions: at 1 µM
[18] = target: Hepatocyte growth factor receptor (Homo sapiens) (UniProt P08581); conditions: at 0.1 µM
Hepatocyte growth factor receptor (Homo sapiens), sequence (P08581 whole entry): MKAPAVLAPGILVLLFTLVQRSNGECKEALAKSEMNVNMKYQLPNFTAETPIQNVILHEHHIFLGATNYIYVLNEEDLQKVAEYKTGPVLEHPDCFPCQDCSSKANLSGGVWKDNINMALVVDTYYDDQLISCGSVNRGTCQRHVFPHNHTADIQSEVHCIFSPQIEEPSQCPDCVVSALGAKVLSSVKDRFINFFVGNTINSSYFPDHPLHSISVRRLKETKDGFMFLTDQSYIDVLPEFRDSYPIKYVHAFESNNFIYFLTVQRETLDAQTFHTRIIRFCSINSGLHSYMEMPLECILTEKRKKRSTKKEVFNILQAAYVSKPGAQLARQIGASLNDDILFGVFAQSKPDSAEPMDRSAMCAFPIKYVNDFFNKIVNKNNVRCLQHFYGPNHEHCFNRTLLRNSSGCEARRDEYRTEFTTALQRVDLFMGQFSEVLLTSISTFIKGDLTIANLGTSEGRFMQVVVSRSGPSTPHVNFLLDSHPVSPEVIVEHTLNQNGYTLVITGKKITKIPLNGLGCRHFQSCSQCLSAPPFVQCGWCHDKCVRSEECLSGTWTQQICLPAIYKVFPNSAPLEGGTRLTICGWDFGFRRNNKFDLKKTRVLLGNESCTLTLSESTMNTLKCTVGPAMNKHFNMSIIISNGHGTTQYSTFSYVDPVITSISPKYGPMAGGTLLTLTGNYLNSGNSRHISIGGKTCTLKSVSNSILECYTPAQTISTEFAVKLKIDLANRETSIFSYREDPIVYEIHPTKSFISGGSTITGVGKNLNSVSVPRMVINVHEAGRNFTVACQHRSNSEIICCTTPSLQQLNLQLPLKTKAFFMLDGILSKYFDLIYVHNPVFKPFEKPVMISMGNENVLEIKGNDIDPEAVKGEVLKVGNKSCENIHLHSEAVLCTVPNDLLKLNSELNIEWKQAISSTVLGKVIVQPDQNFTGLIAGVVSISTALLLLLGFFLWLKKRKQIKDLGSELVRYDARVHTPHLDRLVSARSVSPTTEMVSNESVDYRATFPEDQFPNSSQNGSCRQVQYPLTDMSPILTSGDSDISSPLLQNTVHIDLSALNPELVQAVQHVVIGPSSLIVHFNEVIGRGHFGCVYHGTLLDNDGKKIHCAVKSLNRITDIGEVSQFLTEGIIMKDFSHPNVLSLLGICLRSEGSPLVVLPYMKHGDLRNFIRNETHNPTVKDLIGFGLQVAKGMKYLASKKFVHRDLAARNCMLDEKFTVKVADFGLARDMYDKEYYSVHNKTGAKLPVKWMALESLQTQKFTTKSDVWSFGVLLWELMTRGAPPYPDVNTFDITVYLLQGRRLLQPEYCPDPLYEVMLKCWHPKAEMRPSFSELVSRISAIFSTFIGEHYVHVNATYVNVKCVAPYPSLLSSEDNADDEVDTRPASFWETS

[19] = target: Hepatocyte growth factor receptor (Homo sapiens) (UniProt P08581); conditions: at 1 µM
[20] = target: T2, Muscle, skeletal receptor tyrosine-protein kinase (Homo sapiens) (UniProt O15146); conditions: at 0.1 µM;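 further: values are mean inhibition of MuSK from the GSK PKIS kinase screening panel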
T2 sequence (whole entry): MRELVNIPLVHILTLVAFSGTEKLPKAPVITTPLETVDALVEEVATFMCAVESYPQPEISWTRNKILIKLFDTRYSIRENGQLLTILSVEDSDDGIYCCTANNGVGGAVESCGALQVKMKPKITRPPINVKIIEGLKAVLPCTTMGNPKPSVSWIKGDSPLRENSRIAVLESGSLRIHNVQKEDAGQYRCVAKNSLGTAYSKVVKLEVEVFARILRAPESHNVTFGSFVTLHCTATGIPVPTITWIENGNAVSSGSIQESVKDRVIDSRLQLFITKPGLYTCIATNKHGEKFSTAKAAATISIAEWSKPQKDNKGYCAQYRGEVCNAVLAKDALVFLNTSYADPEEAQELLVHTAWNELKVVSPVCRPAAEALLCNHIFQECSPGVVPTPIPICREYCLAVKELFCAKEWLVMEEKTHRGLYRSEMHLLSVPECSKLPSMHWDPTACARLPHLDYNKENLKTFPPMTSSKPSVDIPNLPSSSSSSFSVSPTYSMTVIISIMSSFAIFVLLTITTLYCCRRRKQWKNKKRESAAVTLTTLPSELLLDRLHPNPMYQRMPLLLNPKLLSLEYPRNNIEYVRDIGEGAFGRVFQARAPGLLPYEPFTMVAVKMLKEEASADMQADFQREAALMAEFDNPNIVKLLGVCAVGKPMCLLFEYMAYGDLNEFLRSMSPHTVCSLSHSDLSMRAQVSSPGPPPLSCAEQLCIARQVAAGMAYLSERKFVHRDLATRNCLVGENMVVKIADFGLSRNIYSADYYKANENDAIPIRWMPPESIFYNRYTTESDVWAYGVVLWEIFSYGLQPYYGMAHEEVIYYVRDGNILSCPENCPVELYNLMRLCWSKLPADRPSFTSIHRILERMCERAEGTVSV

Mast/stem cell growth factor receptor Kit (Homo sapiens), sequence (P10721 whole entry): as the sequence (P10721 whole entry T670I) above, with I670T counted along it
Mast/stem cell growth factor receptor Kit (Homo sapiens), P10721 [D816V], sequence (P10721 whole entry D816V): as the sequence (P10721 whole entry T670I) above, with I670T, D816V counted along it

Compound	inhibition [1] [%]	inhibition [2] [%]	inhibition [3] [%]	inhibition [4] [%]	inhibition [5] [%]	inhibition [6] [%]	inhibition [7] [%]	inhibition [8] [%]	inhibition [9] [%]	inhibition [10] [%]	inhibition [11] [%]	inhibition [12] [%]	inhibition [13] [%]	inhibition [14] [%]	inhibition [15] [%]	inhibition [16] [%]	inhibition [17] [%]	inhibition [18] [%]	inhibition [19] [%]	inhibition [20] [%]
COc1cc(C)c(N(C)C(=O)CN(C)C)cc1Nc1nc(Nc2cccc(F)c2C(N)=O)c2cc[nH]c2n1	-0.73	-0.92	0.99	-0.51	-1.63	-1.08	-3.38	-3.07	-1.56	11.7	57.5	0.96	2.25	-0.16	0.99	1.74	1.94	-0.92	1.68	1.6
NC(=O)c1cc(-c2ccc(F)cc2)cc(-c2ccncc2)c1N	46.7	2.24	4.8	4.07	8.15	-2.86	1.74	2.03	7.42	3.88	2.67	7.55	9	5	5.99	1.16	0.38	3.9	8.57	3.05
CN(C)CCOc1ccc(-c2cc(-c3ccc4c(c3)CCC4=NO)c(-c3ccncc3)o2)cc1	1.55	-1.77	-0.88	0.11	0.36	1.5	3.34	2.65	24.9	-0.5	-0.32	0.86	4.14	0.71	3.2		4.1	12.9	5.81	-0.04
Cc1ccc(C(=O)NC(C)C)cc1-c1ccc(C(=O)NCC2CC2)cc1	-4.83	14.1	-0.69	-3.01	-1.47	1.17	1.03	-1.32	0.84	-1.19	-1.83	-2.52	-1.28	-1.84	-0.78	-1.23	-0.29	-2.98	-5.28	-2.44
C[C@@H](Oc1cc(-n2cnc3ccc(OC4CCN(C)CC4)cc32)sc1C(N)=O)c1ccccc1Cl	5.22	1.72	6.14	1.3	6.17	-4.05	-2.87	-0.67	4.21	4.01	4.72	3.54	6.86	1.68	5.6	2.77	9.07	7.84	5.01	7.63
Clc1ccc(CNc2nccc(-c3cnn4ncccc34)n2)cc1	19.4	0.92	5.08	1.59	6.47	3.83	7.92	2.31	2.46	0.55	0.38	3.2	5.62	1.68	3.11	-0.52	0.99	2.02	7.73	3.18
COc1cc(Nc2ncc(-c3ccccc3)o2)cc(OC)c1OC	98.7	0.53	0.05	69.3	94.8	22.2	80.4	2.17	25	0.26	1.47	7.48	47.8	5.8	46.5	3.23	3.53	2.19	2.13	1.59
Nc1nccc(-c2c(-c3ccc(F)cc3)ncn2C2CCC(O)CC2)n1 (centres undefined)	17.1	-2.57	1.44	-0.22	-0.69	1.44	5.14	3.6	29.2	-1.37	0.8	3.13	23.6	1.4	18	1.22	7.13	0.14	3.65	0.79
